In the library only some 0.92% were active in any assay of this set; here they are far more common.
Tb PYK inh: qHTS of Trypanosoma Brucei Inhibitors; hit rate 0.12% among 410,000; pyruvate kinase (Trypanosoma brucei), Q57TT1; TbPYK enzyme, Kinase-Glo Plus ATP luminescence, 45 min; Potency, µM (series often up to 76.8 µM), without a hit: at the top dose activity, negative = inhibition, usual class: inhibitors; also: % is scaled to controls: 0 for no effect and ±100 for the full control effect; nearly all actives have a fitted effect of over 50% in size
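Glycolytic pyruvate kinase of T. brucei was incubated with substrate, test compound and 130 uM ADP for 45 minutes at room temperature. Luminescent Kinase-Glo Plus signal was measured after 10 minutes.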
AMA1 RON2 block: qHTS for Inhibitors of AMA1-RON; Towards Development of Antimalarial Drug Lead: Primary Screen; AlphaScreen AMA1-biotinylated RON2 peptide binding; hit rate 0.2% among 360,000; Potency, µM (titrated, usually from 58.2 µM), without a hit: top-dose activity change, negative = inhibition, hits mostly inhibitors; Plasmodium falciparum AMA1 (3D7) - RON2 peptide interaction;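 also: 0% = vehicle wells and -100% = peptide control; nearly all actives have a fitted effect of over 45% in size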
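AMA1 (3D7) with his tag at 25 nM final met compounds first, then biotinylated RON2 peptide at 25 nM; detection used donor plus acceptor beads, 10 µg/mL apiece, read by AlphaScreen after 30 min at room temperature.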
RE007 growth inh: qHTS Assay for Inhibitors of the HIV-1 protein Vpr; S. pombe RE007 Vpr strain, BacTiter-Glo ATP luminescence, 24 h; Potency, µM (series often up to 92.2 µM), without a hit: top-dose activity change, negative = less growth, actives largely listed as inhibitors; hit rate 0.21% among 360,000; AID 651644, 2012; active = well fitted falling curve with a large enough effect; inconclusive = small, poorly fitted or top-dose-only effect; inactive = no such curve, though single readings can be large or run the other way; also: % is scaled to controls: 0 for no effect and ±100 for the full control effect; nearly all actives have a fitted effect of over 50% in size
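Fission yeast RE007 carrying one integrated HIV-1 vpr copy, seeded at OD 0.01 in PMG+AL medium with 23 nL pinned compound. Grown 24 h at 30 degrees; viability read by BacTiter-Glo luminescence after 5 min.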
NS1 inh: qHTS Assay for Inhibitors of Influenza NS1 Protein Function; Potency, µM (top dose mostly 46.1 µM), for the others: at the highest dose activity, positive = more growth; AID 2326, 2010; hit rate 0.4% among 270,000; calls by dose curve; also: actives are rising curves; nearly all actives have a fitted effect of over 50% in size
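Read-out: OD600 growth recovery of NS1-expressing budding yeast. Cells grown overnight at 30C in -URA glucose medium, washed, resuspended and diluted 1:100 in 2% galactose assay medium, pH 6.0. Same strain lacking NS1 served as positive control.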
LmPK inhibitor: qHTS Assay for Inhibitors of Leishmania Mexicana Pyruvate Kinase (LmPK); purified LmPK, Kinase-Glo ATP luminescence, 1 h; Q27686; Potency, µM (highest dose often 57.5 µM), without a hit: at the top dose activity change, negative = inhibition, actives largely listed as inhibitors; AID 1721, 2009; hit rate 0.37% among 290,000; also: % is scaled to controls: 0 for no effect and ±100 for the full control effect
Target sequence (Q27686 whole entry, looked up): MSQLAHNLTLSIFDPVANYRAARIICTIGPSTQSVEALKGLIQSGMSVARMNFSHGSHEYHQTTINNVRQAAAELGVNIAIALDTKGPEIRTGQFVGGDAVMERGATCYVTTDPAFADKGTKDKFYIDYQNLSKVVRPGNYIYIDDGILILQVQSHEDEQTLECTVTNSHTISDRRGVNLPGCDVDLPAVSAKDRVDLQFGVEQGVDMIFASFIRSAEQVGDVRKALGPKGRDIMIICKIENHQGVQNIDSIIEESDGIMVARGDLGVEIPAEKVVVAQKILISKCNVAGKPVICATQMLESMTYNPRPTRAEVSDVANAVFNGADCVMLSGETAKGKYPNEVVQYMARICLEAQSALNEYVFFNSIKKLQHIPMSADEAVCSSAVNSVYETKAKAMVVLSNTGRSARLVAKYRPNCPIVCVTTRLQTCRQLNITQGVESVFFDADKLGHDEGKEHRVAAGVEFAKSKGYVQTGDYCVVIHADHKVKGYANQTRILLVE
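Screened at intermediate enzyme activity to detect both inhibitors and activators: LmPK at 0.1 nM, with a 0.5 nM enzyme column as activation reference. PEP 0.5 mM, ADP 0.1 mM; ATP detected by luminescence after 1 h.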
* = called active by the depositor; ? = inconclusive; . = not tested or not shown; [ ] = dose if it differs, or a comment. Unless noted, calls follow the shape of the dose curve; as a rule, active = well fitted curve in the direction sought with a large enough effect; inconclusive = small, poorly fitted or top-dose-only effect, or another doubt; inactive = no such curve, though single readings can be large; an effect the other way counts as inactive or inconclusive. Potency is read from the fitted curve at half-maximal effect.

SMILES	Tb PYK inh	AMA1 RON2 block	RE007 growth inh	NS1 inh	LmPK inhibitor
Fc1c(F)c(F)c(N/N=C/c2c[nH]c3ccccc23)c(F)c1F	-12%	2%	16µM*	23%	-1%
CC12CCC(C(=O)N(CSC(=S)N/N=C\c3ccccc3O)C1=O)C2(C)C (stereo unspecified)	2%	20µM*	19%	28%	-11%
CN(Cc1ccncc1)C1CC(=O)N(c2ccc(Cl)cc2)C1=O (stereo unspecified)	2%	-5%	50µM*	0%	2%
Cc1nc(NC(=O)c2ccc(Br)o2)sc1C	-7%	4%	-29%	-62%	16µM*
Cc1ccc(C(=O)Nc2cc3ccccc3oc2=O)cc1	?	-7%	13%	5%	13µM*
CCN(CC)c1ccc(N=Cc2ccccc2[N+](=O)[O-])cc1	-23%	18µM*	?	-3%	-10%
CCN1CCCc2cc(CN(CCN3CCOCC3)C(=S)Nc3cccc(Cl)c3)ccc21	-16%	3.5µM*	-24%	.	-5%
CC(C)CCn1c(O)c(N=Nc2ccccn2)c2ccccc21	-3%	7%	-3%	-26%	-6%
c1ccc(-c2ccc(-c3ccc(C4=NCCN4)cc3)o2)cc1	.	.	.	-20%	.
CCOC(=O)c1c(C)[nH]c(N=Nc2ccccc2)c1C	-9%	13µM*	-27%	-82%	5%
NCCc1cc(O)c(O)cc1O	?	0.79µM*	6%[18.4 µM]	.	.
Nc1ncnc2c1ncn2[C@@H]1O[C@H](CO)[C@H](O)[C@H]1O	.	.	.	-6%	.
CC(=O)c1sc(NC(=O)c2cccnc2Cl)nc1C	-6%	30%	-17%	-3%	-13%
CCOC(=O)C1CCN(S(=O)(=O)c2ccc(N3CCCCS3(=O)=O)cc2)CC1	2%	.	.	.	.
O=C1CC(N2CCC(c3nc4ccccc4o3)CC2)C(=O)N1c1cc(Cl)cc(Cl)c1 (stereo unspecified)	-14%	-10%	28µM*	-32%	17%
O=C1[O][Sb-]23[O]C(=O)C([O]2)C2[O][Sb-]4([O]C(=O)C([O]4)C1[O]3)[O]C2=O	3%	.	.	.	.
O=C1CC(N2CCC(c3nc4ccccc4o3)CC2)C(=O)N1c1ccc(Cl)cc1 (stereo unspecified)	.	.	.	3%	.
Nc1nonc1C(=O)NCCN=Cc1cc(Cc2ccccc2)cc(Br)c1O	5%	7%	16µM*	-56%	-6%
CC1=CC(C)(C)Nc2ccc(Cc3ccc4c(c3)C(C)=CC(C)(C)N4)cc21	-8%	16µM*	-5%	?	2%
S=c1[nH]nc(-c2ccc3ccccc3n2)n1-c1ccccc1	?	58%	.	14%	28µM*
CCCC(=O)NC1=C(Cl)C(=O)c2ccccc2C1=O	?	15%	7.1µM*	.	.
Fc1ccccc1-c1nc(-c2ccccc2)no1	-12%	4%	?	4%	11µM*
Cn1cccc1C(=O)OCc1csc(-c2ccccc2)n1	-7%	-12%	-29%	-59%	14µM*
CC(c1ccc(Cl)cc1)n1c(-c2ccc3ccccc3n2)n[nH]c1=S (stereo unspecified)	-27%	42%	-1%	-3%	2%
COc1ccc(CCn2c(-c3ccc(C(C)(C)C)cc3)n[nH]c2=S)cc1OC	14µM*	47%	2%	3%	0%
SMILES	Tb PYK inh	AMA1 RON2 block	RE007 growth inh	NS1 inh	LmPK inhibitor
Clc1cccc(Cc2c(-c3ccco3)nc3ccc(Br)cn23)c1	?	-1%	?	.	.
COc1ccc(/C=N\NC(=S)SCN2C(=O)C3CCC(C)(C2=O)C3(C)C)cc1 (stereo unspecified)	1%	?	2%	.	.
COc1cc2c(cc1OC)[C@@]13CCN4C=C5CCO[C@H]6CC(=O)N2[C@@H]1C6[C@H]5C[C@H]43 (stereo partly specified)	.	.	.	-3%	.
Fc1ccccc1-n1c(-c2ccc3ccccc3n2)n[nH]c1=S	?	51%	-17%	4%	-12%
COc1ccc(-c2n[nH]c(=S)n2-c2ccc(C)cc2)cc1OC	5µM*	73%	-6%	-14%	14µM*
O=C(Nc1cccc(S(=O)(=O)N2CCOCC2)c1)c1c2c(nc3ccccc13)CCC2	3%	6%	10%	4µM*	0%
CC#CCN1c2ccccc2[C@]23C[C@@H](C(=O)OC)N(S(=O)(=O)c4ccc(C#N)cc4)C2=NC(C(=O)OC)=C(C(=O)OC)[C@H]13	.	.	.	.	1%[11.5 µM]
CCN1/C(=C(\O)c2ccccc2)C(=O)c2ccccc2S1(=O)=O	3%	?	40µM*	-139%	-3%
O=C1C=CC(=O)N1c1ccc(-c2nc3ccccc3o2)cc1	11µM*	-4%	6.3µM*	.	.
S=C(Nc1ccc(Cl)cc1)c1nc2ccccc2[nH]1	-18%	15%	6.3µM*	-50%	-24%
COc1cc(C(=O)Nc2ccc(C(=O)O)cc2)ccc1OC(C)=O	-4%	-10%	-12%	.	25µM*
CC1=C[C@@H](O)CC(C)(C)[C@@H]1/C=C/C(C)=C/C=C/C(C)=C/C=C/C=C(C)/C=C/C=C(C)/C=C/C1=C(C)C[C@H](O)CC1(C)C	4%	.	.	.	.
Cc1ccc2nc(-c3ccc(O)c(O)c3)cn2c1	-23%	3.5µM*	17%	13%	?
O=C(Nc1ccccn1)c1ccc2c(c1)OCCO2	?	-5%	-16%	.	?
Cc1c(C(=O)O)nc(/C=C\C(=O)O)[nH]c1=O	.	.	.	-2%	.
COc1ccc(-n2c(COc3cccc(C)c3)n[nH]c2=S)cc1	?	96%	1%	24%	-6%
Cc1ccc(S(=O)(=O)c2nc(S(=O)(=O)c3ccc(C)cc3)c(NCCCOC(C)C)s2)cc1	-3%	.	.	.	.
CCCCCCCCOc1ccccc1C(=O)Nc1ccc(C(=O)OCC[N+](C)(CC)CC)cc1	-7%	.	.	.	.
CCC(C)NC(=O)C1CCN(C(=O)c2cc3sccc3n2Cc2ccc(Cl)cc2)CC1 (stereo unspecified)	-14%	.	.	.	.
Cc1cccc(N=C2c3cc([N+](=O)[O-])ccc3-c3c2cc([N+](=O)[O-])cc3[N+](=O)[O-])c1	-1%	?	22µM*	.	.
O=C1/C(=C\c2cccs2)CCC/C1=C/c1cccs1	3%	.	.	.	.
CN1C[C@H]2c3ccccc3Oc3ccc(Cl)cc3[C@@H]2C1	5%	.	.	.	.
